In PubChem BioAssay AID504773 (Broad Institute, 2011):
Entries with a potency or affinity are not part of this list.

target: Golgi-associated PDZ and coiled-coil motif-containing protein (Homo sapiens) (UniProt Q9HD26); assay: potency against CAL PDZ-peptide interaction – biochemical, fluorescence polarization, Cerulean-tagged CAL PDZ, cherry-picks, dose response (AID 504773); details: CAL PDZ-peptide binding, 1 h; series mostly up to 50 µM; activity change, negative = inhibition: at the top concentration;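 further: 0% = DMSO neutral wells and -100% = excess unlabeled competitor peptide wells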

Activity change, negative = inhibition, inactive:
O=C(NC12CC3CC(CC(C3)C1)C2)c1ccco1 -31.5%, O=C(COC(=O)c1cccnc1Cl)Nc1ccc2c(c1)OCO2 2.18%, CCN1CCN(S(=O)(=O)c2ccc(OC)c3ccccc23)CC1 7.59%, Cc1cccc(NC(=O)Cn2cnc3c(oc4ccccc43)c2=O)c1C 14.4%, COc1ccc(N2CCN(C3CCCN(Cc4ccc(F)cc4)C3)CC2)cc1 (stereo unspecified) 20%, CCn1c(=O)c(C(C)=O)c(O)c2ccccc21 7.91%, CCN(CC)Cc1c(O)ccc2c1O/C(=C\C=C\c1ccccc1)C2=O -6.76%, O=C(O)c1cccc(Nc2ccc([N+](=O)[O-])cn2)c1 18.4%, CS(=O)(=O)N1CCN(C(=O)c2ccc3c(c2)OCCO3)CC1 -16.2%, Cc1nc(N)c(CC(Br)CBr)c(Cl)n1 (stereo unspecified) 5.44%, Cc1ccccc1N1CCN(S(=O)(=O)c2ccccc2)CC1 5.45%, COc1ccc(NC(=O)c2ccc3c(c2)NC(=O)CO3)cc1OC -10.7%, O=P(O)(COc1ccccc1)COc1ccccc1 1.96%, Cc1ccc(CN(Cc2cccnc2)C(=S)Nc2cccc(Cl)c2C)cc1 3.3%, CN(C(=O)CC1C(=O)NCCN1CC(c1ccccc1)c1ccccc1)C(C1CC1)C1CC1 (stereo unspecified) -16%, O=C(Nc1cccc(F)c1)c1ccco1 20.3%, O=C(Nc1nc2ccccc2[nH]1)c1cc2ccccc2o1 4.01%, Cc1cc(C(=O)CN2CCCC2)c(C)n1-c1ccc(Cl)cc1 -32%, COc1ccc(C(=O)Nc2ccc(S(=O)(=O)N3CCCC3)cc2)cc1[N+](=O)[O-] 10.3%, CCOC(=O)N1CCN(Cc2nc3c(c(=O)n(C)c(=O)n3C)n2Cc2cccc(C)c2)CC1 15.9%, Cc1cccc(C(=O)Nc2ccc(C(=O)/C=C/c3ccncc3)cc2)c1 21.8%, CCc1nc2ccccc2c(C(=O)Oc2cccc3cccnc23)c1C 9.12%, Cc1ccc(Cl)c2c(N=Nc3ccccc3)c(O)[nH]c12 19%, COc1ccc(CN(C)C(C)C(=O)NC2CCCc3ccccc32)cc1 (stereo unspecified) -18.4%, Cc1c(C)c2cc3c4c(oc3c(C)c2oc1=O)CCCC4 19.3%, O=C(O)c1ccc(S(=O)(=O)c2ccc3c(c2)C(=O)N(c2ccccc2[N+](=O)[O-])C3=O)cc1 -12.8%, CC(=O)N1N=C(c2ccccc2)CC1c1ccccc1 (stereo unspecified) -9.8%, CCNC(=S)N(CCN(CC)CC)Cc1cc2cc3c(cc2[nH]c1=O)OCCO3 -12%, Cc1ccc2nc(NCc3ccc(F)cc3)c3nncn3c2c1 4.85%, COc1ccccc1Oc1coc2cc(OC(=O)N3CCOCC3)ccc2c1=O 1.18%, COC(=O)c1cccc([N+](=O)[O-])c1CS(=O)(=O)c1ccc(C)cc1 27.4%, CC(=O)N1CCN(c2ccc(NC(=O)C(c3ccccc3)c3ccccc3)cc2)CC1 9.33%, COc1ccc(Br)c(C(=O)NC2CCCC2)c1 18.1%, CC1(C2CC2)NC(=O)N(CC(=O)NCC(=O)Nc2ccc(F)c(F)c2F)C1=O (stereo unspecified) 22.9%, CN=c1scc(C)n1/N=C/c1cc(Br)c(O)c(Br)c1 12.3%, CCOCCCNC(=S)N1CCN(c2nc(-c3ccccc3)cs2)CC1 -0.951%
